Among the data in PubChem BioAssay are inhibition values, retold here.

Unmarked numbers belong to inactive results. Active and inactive are the calls of the source. Cut-off read from the data, not from the text of the source, unless noted: active = inhibition above about 25%; inactive = the rest.

In general, inhibition refers to the drop in the measured response relative to a control, in per cent.

Assay [1] has as its target Nuclear receptor coactivator 3 (Homo sapiens) (UniProt Q9Y6Q9). Kind of assay: SRC3 coactivator transcriptional activity inhibitors, confirmation, cell-based, luminescence, quadruplicate (AID 588792;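 active = mean inhibition over 43.08%, the solvent-only control mean plus 3 SD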;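 note: 0% = DMSO treated cells and 100% = gossypol at 36 µM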). Conditions: HEK293 GAL4-SRC3 luciferase reporter, at 3.6 µM, active compounds read high.
The test system of assay [2] is transactivating tegument protein VP16 (Human herpesvirus 1), Gal4-VP16 luciferase reporter. Kind of assay: VP16 transactivation inhibitors, counter-screen for SRC3 inhibitor project, cell-based, luminescence, high throughput (AID 588794; in the data active = inhibition above about 30%). Conditions: mammalian cells, VP16-driven luciferase reporter luminescence; at 3.6 µM; active compounds read high.
Assay [3] has as its target Nuclear receptor coactivator 1 (Homo sapiens) (UniProt Q15788). Nature of the assay: SRC1 coactivator transcriptional activity inhibitors, confirmation, cell-based, luminescence, quadruplicate (AID 588820;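 active = mean inhibition above 46.68%, the untreated control wells mean plus 3 SD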;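 note: 0% = DMSO wells and 100% = gossypol 36 µM treated wells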). Conditions: HEK293 GAL4-SRC1 luciferase reporter, at 3.6 µM, active compounds read high. Background: Reporter assays use an easily measured gene product as a stand-in for the process of interest.

Assay [4] is described as follows: VP16 transactivation inhibitors, counter-screen for SRC1 inhibitor project, cell-based, luminescence, high throughput (AID 588824). Conditions: cell-based VP16 transactivation luciferase luminescence; at 3.6 µM; active compounds read high. (In general: Counterscreens check selectivity or assay interference.)

Nuclear receptor coactivator 1 (Homo sapiens), sequence (Q15788 whole entry, looked up, the tested form may be a part): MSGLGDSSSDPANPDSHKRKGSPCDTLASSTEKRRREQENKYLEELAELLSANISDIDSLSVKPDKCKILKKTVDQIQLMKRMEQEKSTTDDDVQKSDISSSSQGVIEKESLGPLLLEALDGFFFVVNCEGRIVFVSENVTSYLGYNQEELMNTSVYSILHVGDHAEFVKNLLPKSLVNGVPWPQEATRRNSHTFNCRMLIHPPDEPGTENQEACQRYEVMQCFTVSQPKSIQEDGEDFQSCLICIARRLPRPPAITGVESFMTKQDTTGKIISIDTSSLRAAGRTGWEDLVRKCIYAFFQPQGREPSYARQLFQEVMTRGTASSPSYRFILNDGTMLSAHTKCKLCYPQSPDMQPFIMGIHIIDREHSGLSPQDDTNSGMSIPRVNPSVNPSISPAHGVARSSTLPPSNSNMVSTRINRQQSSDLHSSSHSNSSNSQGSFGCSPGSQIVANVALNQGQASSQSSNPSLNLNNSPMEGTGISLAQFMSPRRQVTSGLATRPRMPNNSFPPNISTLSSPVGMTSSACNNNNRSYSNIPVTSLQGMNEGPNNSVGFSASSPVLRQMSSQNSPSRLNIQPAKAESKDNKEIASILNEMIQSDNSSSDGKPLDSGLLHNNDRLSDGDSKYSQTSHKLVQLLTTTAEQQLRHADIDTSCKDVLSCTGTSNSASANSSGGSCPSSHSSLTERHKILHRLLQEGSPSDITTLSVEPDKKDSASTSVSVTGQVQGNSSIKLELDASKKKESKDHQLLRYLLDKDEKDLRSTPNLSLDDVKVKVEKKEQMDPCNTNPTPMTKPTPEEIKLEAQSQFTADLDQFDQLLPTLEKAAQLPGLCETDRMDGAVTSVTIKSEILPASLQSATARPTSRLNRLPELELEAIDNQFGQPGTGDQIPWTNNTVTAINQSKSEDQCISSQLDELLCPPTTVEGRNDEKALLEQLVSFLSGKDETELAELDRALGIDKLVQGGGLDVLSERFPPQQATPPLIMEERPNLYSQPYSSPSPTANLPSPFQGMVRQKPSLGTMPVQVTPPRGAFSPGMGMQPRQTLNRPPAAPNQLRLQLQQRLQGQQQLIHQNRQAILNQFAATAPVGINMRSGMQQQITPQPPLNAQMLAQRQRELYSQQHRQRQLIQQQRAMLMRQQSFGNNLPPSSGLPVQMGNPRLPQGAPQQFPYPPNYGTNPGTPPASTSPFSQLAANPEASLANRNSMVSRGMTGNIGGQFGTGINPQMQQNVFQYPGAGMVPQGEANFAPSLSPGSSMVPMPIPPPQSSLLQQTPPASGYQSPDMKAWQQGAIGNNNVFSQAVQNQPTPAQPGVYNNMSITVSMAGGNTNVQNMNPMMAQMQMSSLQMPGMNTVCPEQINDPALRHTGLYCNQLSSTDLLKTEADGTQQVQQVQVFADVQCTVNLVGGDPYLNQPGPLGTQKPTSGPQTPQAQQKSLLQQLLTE
Nuclear receptor coactivator 3 (Homo sapiens), sequence (Q9Y6Q9 whole entry, looked up, the tested form may be a part): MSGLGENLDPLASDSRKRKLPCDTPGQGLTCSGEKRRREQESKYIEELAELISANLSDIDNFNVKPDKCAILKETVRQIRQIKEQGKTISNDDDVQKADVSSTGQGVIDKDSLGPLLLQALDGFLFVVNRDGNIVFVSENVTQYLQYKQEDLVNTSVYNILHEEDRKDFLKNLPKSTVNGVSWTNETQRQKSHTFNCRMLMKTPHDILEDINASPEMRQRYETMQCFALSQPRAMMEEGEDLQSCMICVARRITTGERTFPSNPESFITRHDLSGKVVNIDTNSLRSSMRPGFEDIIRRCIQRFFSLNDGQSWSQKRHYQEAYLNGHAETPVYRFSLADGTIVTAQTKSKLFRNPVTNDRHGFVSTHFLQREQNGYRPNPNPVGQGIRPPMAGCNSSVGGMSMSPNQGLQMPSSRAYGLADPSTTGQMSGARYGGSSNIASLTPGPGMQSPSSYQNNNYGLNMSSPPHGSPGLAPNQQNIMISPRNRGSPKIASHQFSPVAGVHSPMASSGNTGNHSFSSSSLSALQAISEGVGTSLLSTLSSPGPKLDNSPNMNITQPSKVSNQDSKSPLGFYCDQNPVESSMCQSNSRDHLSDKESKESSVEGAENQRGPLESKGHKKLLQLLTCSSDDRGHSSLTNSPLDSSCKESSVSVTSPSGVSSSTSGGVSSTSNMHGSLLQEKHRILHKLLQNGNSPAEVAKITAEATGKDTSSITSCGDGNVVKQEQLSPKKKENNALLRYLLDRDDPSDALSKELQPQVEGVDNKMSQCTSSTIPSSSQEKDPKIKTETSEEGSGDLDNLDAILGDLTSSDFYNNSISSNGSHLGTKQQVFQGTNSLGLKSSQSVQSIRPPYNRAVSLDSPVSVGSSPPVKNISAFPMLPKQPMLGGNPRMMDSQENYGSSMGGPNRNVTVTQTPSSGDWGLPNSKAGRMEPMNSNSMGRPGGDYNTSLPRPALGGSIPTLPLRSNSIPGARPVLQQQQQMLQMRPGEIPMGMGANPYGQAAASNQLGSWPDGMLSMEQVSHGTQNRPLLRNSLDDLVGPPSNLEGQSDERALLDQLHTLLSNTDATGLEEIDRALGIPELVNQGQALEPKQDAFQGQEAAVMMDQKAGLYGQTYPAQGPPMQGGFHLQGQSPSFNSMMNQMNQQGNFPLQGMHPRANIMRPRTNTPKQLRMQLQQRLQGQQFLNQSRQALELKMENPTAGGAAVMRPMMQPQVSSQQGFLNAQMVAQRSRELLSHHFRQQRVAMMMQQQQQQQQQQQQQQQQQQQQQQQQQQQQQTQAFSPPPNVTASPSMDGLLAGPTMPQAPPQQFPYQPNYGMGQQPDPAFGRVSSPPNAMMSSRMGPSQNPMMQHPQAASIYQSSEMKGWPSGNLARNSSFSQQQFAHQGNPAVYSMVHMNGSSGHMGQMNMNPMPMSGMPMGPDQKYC

As for `Cc1nnsc1C(=O)N/N=C/c1ccc2ccccc2c1O`, the inhibition in assay [1] is 84.2% (active); in assay [2], 71.3% (active); in assay [3], 75% (active); in assay [4] it was 69.8% (active).
`O=C(NCc1cccs1)c1nc2c(nnn2Cc2ccccc2Cl)c(=O)[nH]1`: the inhibition was 84.2% (active) in assay [1], 79.5% (active) in assay [2], 58.5% (active) in assay [3] and 74.7% (active) in assay [4].
As for `Cc1cccc(CNc2ncnc3ccc(-c4ccoc4)cc23)c1`, the inhibition is 47% (active) in assay [1], 40.7% (active) in assay [2], 45.1% in assay [3] and 46% (active) in assay [4].
In the same order, the values of `COc1ccc2cc3c(N)nn(C(=O)c4ccc(F)cc4)c3nc2c1` are 69.8% (active), 36.1% (active), 56.7% (active) and 36.3% (active).
With `O=C(CCl)N1N=C(c2cccs2)CC1c1ccco1` (stereo unspecified), the inhibition in assay [1] is 27.7%; in assay [2], 6.29%; in assay [3] it was 18.4%; in assay [4], 17.4%.
In the case of `Cc1nc2c(o1)C(=O)c1ccccc1C2=Nc1ccccc1`, the inhibition in assay [1] was 78.5% (active); in assay [2], 94.3% (active); in assay [3], 61.8% (active); in assay [4] it was 79.1% (active).
Turning to `Cc1ccc(S(=O)(=O)N2C[C@@H]3CCCC[C@@H]3[C@@H](C)[C@H]2c2cn(Cc3ccccc3)c3ncccc23)cc1`, the inhibition in assay [1] is 22.3%; in assay [2], 47.6% (active); in assay [3] it was 25.8%; in assay [4], 42.2% (active).
Take `CC(=O)N1c2ccc(S(=O)(=O)NCC3CCC(C(=O)Nc4cccc(C)n4)CC3)cc2CC1C` (stereo unspecified): the inhibition in assay [1] was -3.79%; in assay [2], 27.4%; in assay [3], -11.2%; in assay [4] it was 21.6%.
As to `O=C(C=P(c1ccccc1)(c1ccccc1)c1ccccc1)c1ccccc1-c1ccccc1C(=O)C=P(c1ccccc1)(c1ccccc1)c1ccccc1`, the inhibition was 60.6% (active) in assay [1], 83.9% (active) in assay [2], 24.4% in assay [3] and 82.8% (active) in assay [4].
For `NC(=O)c1sc2nc3c(c(-c4ccco4)c2c1N)CCC3`, the inhibition was 53.9% (active) in assay [1], 8.75% in assay [2], 52.9% (active) in assay [3] and 33.1% (active) in assay [4].
In the same order, the values of `CSc1ncnc2c1ncn2CC(=O)C1CCC2C3CCC4=CC(=O)CCC4(C)C3CCC12C` (stereo unspecified) are 19.5%, 12.2%, -0.31% and 12.1%.
For `Fc1ccc(CSc2nnc(-c3ccncc3)o2)cc1`, the inhibition in assay [1] was 53.9% (active); in assay [2], 22.7%; in assay [3] it was 29.9%; in assay [4], 19.3%.
In the same order, the values of `Cn1c(/C=C/c2ccc(Cl)cc2)c([N+](=O)[O-])c(=O)n(C)c1=O` are 39.6%, 35.7% (active), 36.3% and 28.6% (active).
With `N=c1c2c(-c3ccccc3)c(-c3ccccc3)n(Cc3ccco3)c2ncn1CCCn1ccnc1`, the inhibition was 34% in assay [1], 54.2% (active) in assay [2], 43.8% in assay [3] and 57.4% (active) in assay [4].
Taken in the same sequence, the figures for `Cc1cccc(/C=N/Nc2ccc3ccccc3n2)c1` were 16.1%, -21.2%, -80.5% and -55%.
`CN(Cc1c(C(=O)N/N=C/c2cccc(F)c2)nnn1-c1nonc1N)C1CCCCC1`: the inhibition was -12.4% in assay [1], 3.59% in assay [2], 6.95% in assay [3] and -3.15% in assay [4].
`CN1CC(=O)N2C(c3cccc([N+](=O)[O-])c3)c3[nH]c4ccccc4c3C[C@H]2C1=O` (stereo partly specified): the inhibition in assay [1] is 36.1%; in assay [2], 36.7% (active); in assay [3], 26.9%; in assay [4], 34.5% (active).
On to `O=C(NC(=O)N1CCN(c2cccc(Cl)c2)CC1)c1ccccc1`, for which the inhibition in assay [1] was 23.9%; in assay [2] it was 43.6% (active); in assay [3], 17.9%; in assay [4] it was 41.2% (active).
In the case of `Cc1ccc(S(=O)(=O)N2[C@@H](c3ccc(C(C)(C)C)cc3)C(C(=O)O)=CC[C@H]2c2ccc(Cl)cc2)cc1`, the inhibition in assay [1] is 16.6%; in assay [2], 23.9%; in assay [3], 28.7%; in assay [4], 19.6%.
On to `CCOc1cc(Br)cc(/C=N/NC(=O)c2cccnc2)c1O`, for which the inhibition in assay [1] is 33%; in assay [2], 44.3% (active); in assay [3], 27.3%; in assay [4], 36.9% (active).
In the same order, the values of `CCCN(CCC)c1nc(-c2ccccn2)nc2ccccc12` are 80% (active), 35.2% (active), 30.2% and 29.9% (active).
`CC1=C(C(=O)OCc2ccc3c(c2)OCO3)C(c2ccccc2)NC(=O)N1` (stereo unspecified): the inhibition in assay [1] is 78.7% (active); in assay [2], 59.2% (active); in assay [3] it was 68.9% (active); in assay [4], 61.8% (active).
As to `CCCCCCCCCCCCCCCCCCNc1ccn(C2OC(COP(=O)(O)OCC3OC(n4cc(F)c(=O)[nH]c4=O)CC3O)C(O)C2O)c(=O)n1` (stereo unspecified), the inhibition is 52.3% (active) in assay [1], 38.7% (active) in assay [2], 51% (active) in assay [3] and 31.2% (active) in assay [4].
Turning to `OCCNc1ncnc2ccc(Br)cc12`, the inhibition in assay [1] was 21.8%; in assay [2] it was 30.6% (active); in assay [3] it was 29.2%; in assay [4], 16.2%.
Taken in the same sequence, the figures for `COc1ccc(C(=O)N/N=C/c2cc(Br)ccc2O)cc1OC` were 26.2%, 37.5% (active), 22% and 42.5% (active).
As for `CC(C)(C)c1cc(C(=O)N/N=C/c2ccc(O)cc2)n(-c2ccccc2)n1`, the inhibition is 34.9% in assay [1], 14% in assay [2], 20.3% in assay [3] and 13.7% in assay [4].
`CC1CCN(Cc2c(C(=O)N/N=C/c3cc(Br)ccc3O)nnn2-c2nonc2N)CC1`: the inhibition is 75.4% (active) in assay [1], 83.5% (active) in assay [2], 84.8% (active) in assay [3] and 81.9% (active) in assay [4].
As for `CC(=O)NC(c1ccccc1)c1cc(Cl)c2cccnc2c1O` (stereo unspecified), the inhibition was 29.2% in assay [1], 30.1% (active) in assay [2], 36% in assay [3] and 27% (active) in assay [4].
For `Nc1nccc(-c2ccc(-n3cnc4ccccc43)cc2)n1`, the inhibition is 56.7% (active) in assay [1], 27.4% in assay [2], 57.7% (active) in assay [3] and 26.3% (active) in assay [4].
For the molecule `CCN1CCN(c2ccc(Nc3ccnc4ccccc34)cc2)CC1`, the inhibition in assay [1] is 43.5% (active); in assay [2], 32.1% (active); in assay [3] it was 40.1%; in assay [4], 42.5% (active).
In the case of `CC(C)(C)NC(=O)C(c1ccncc1)N(Cc1cccs1)C(=O)Cn1nnc(-c2ccc(F)cc2)n1` (stereo unspecified), the inhibition is 59.4% (active) in assay [1], 35% (active) in assay [2], 43% in assay [3] and 29.1% (active) in assay [4].
On to `CN(Cc1c(C(=O)N/N=C/c2ccccc2O)nnn1-c1nonc1N)C1CCCCC1`, for which the inhibition was 66.8% (active) in assay [1], 46.5% (active) in assay [2], 59.7% (active) in assay [3] and 59.8% (active) in assay [4].
On to `COc1cccc2nc3c(C(=O)NCCN(C)C)cccc3cc12`, for which the inhibition in assay [1] is 35.9%; in assay [2], 39.9% (active); in assay [3] it was 46.5%; in assay [4] it was 32.7% (active).
As to `Cc1ccc(-n2c(O)c(C=Nc3cc(C)on3)c3ccccc3c2=O)c(C)c1`, the inhibition in assay [1] is 52.8% (active); in assay [2] it was 39.9% (active); in assay [3] it was 44.8%; in assay [4], 35.7% (active).
Take `COc1ccc(Cc2noc(CN3CCN(c4ccc(Cl)cn4)CC3)n2)cc1OC`: the inhibition is 14.7% in assay [1], 21.5% in assay [2], 6.4% in assay [3] and 33% (active) in assay [4].
For `CN1CC(=O)N2C(c3ccc(Cl)cc3)c3[nH]c4ccccc4c3C[C@H]2C1=O` (stereo partly specified), the inhibition was 41.6% in assay [1], 29.5% (active) in assay [2], 25% in assay [3] and 33.9% (active) in assay [4].
`COC1CC(C)C(OC)c2cc(O)cc(c2O)NC(=O)C(C)=CC=CC(C)C(OC(N)=O)C(C)=CC(C)C1OC` (stereo unspecified): the inhibition in assay [1] was 72.5% (active); in assay [2], 80.2% (active); in assay [3] it was -2.07%; in assay [4], 77% (active).
With `Oc1ccc(-c2n[nH]c(=S)n2-c2ccc3c(c2)OCCO3)c(O)c1`, the inhibition is 50% (active) in assay [1], 34% (active) in assay [2], 20.9% in assay [3] and 43.7% (active) in assay [4].
Turning to `Cc1nn(Cc2ccc(Cl)cc2)c(C)c1NC(=O)c1cc(-c2ccc3c(c2)OCO3)on1`, the inhibition in assay [1] is 15.2%; in assay [2], 50.3% (active); in assay [3] it was 29.5%; in assay [4] it was 54.1% (active).
In the case of `CC(=O)c1cccc(NC(=O)Nc2cccnc2)c1`, the inhibition was 64.6% (active) in assay [1], 36.1% (active) in assay [2], 58% (active) in assay [3] and 33.6% (active) in assay [4].
On to `Cc1csc(CNc2ncnc3ccc(-c4ccoc4)cc23)c1`, for which the inhibition in assay [1] was 52.7% (active); in assay [2], 47.6% (active); in assay [3] it was 48% (active); in assay [4] it was 44.5% (active).
As to `O=[N+]([O-])c1ccc(O)c(/C=N/Nc2ccccn2)c1`, the inhibition in assay [1] was 56.8% (active); in assay [2], 41.6% (active); in assay [3] it was 60.6% (active); in assay [4], 37.1% (active).
Taken in the same sequence, the figures for `Cc1ccc(S(=O)(=O)NC(CC(C)C)C(=O)NCC(c2ccco2)N2CCCCC2)cc1` (stereo unspecified) were 27%, 2.93%, 32.8% and -1.82%.
In the same order, the values of `COc1ccc(O)c(/C=N/NC(=O)c2c(C)nnn2-c2nonc2N)c1` are 25.4%, 19.7%, 14.4% and 12%.
In the case of `Cn1c(/C(C#N)=C/c2ccc(-c3ccc(S(N)(=O)=O)cc3)o2)nc2ccccc21`, the inhibition in assay [1] was 27.9%; in assay [2] it was 27.3%; in assay [3], -4.53%; in assay [4], 28.9% (active).
Taken in the same sequence, the figures for `CCCc1c(C)nc2ccccc2c1SCCC#N` were 29.6%, 29%, 39.6% and 25.5% (active).
`CC(C)(C)C(=O)NC(=S)NNC(=O)c1sc2ccccc2c1Cl`: the inhibition in assay [1] is 10.1%; in assay [2], 3.67%; in assay [3] it was -1.3%; in assay [4], -6.4%.
Take `CC(=O)N(C(C)=O)c1ncc2c([nH]c3ccccc32)c1C#N`: the inhibition was 47.9% (active) in assay [1], 30.6% (active) in assay [2], 48.5% (active) in assay [3] and 26.8% (active) in assay [4].
For the molecule `O=C(CCc1ccccc1)NC(c1cccs1)c1cc(Cl)c2cccnc2c1O` (stereo unspecified), the inhibition in assay [1] is 55.5% (active); in assay [2], 42% (active); in assay [3] it was 45%; in assay [4], 45.9% (active).
